Shown are actives, neighbours in structure and some others; about 0.49% of the full set was active somewhere.
EPAC2 antagonist: EPAC2 (human) antagonism; hit rate 0.18% among 360,000; Potency, µM (doses to about 114 µM), for inactives: top-dose activity, negative = inhibition, usual class: inhibitors; Q8WZA2; EPAC2 GEF exchange of Rap1B-BODIPY-GDP, fluorescence; note: % is set by controls: 0 for no effect and ±100 for the full control effect; nearly all actives have a fitted effect of over 45% in size
EPAC1 antagonist: EPAC1 (human) antagonism. O95398. EPAC1 GEF assay, Rap1b-BODIPY-GDP exchange fluorescence. Potency, µM (highest dose often 115 µM), without a hit: at the highest dose activity change, negative = inhibition, actives largely listed as inhibitors. hit rate 0.14% among 360,000. AID 720709;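 note: plate controls were vehicle for no effect and positive control for full effect; nearly all actives have a fitted effect of over 50% in size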
Target sequence (O95398 whole entry, looked up): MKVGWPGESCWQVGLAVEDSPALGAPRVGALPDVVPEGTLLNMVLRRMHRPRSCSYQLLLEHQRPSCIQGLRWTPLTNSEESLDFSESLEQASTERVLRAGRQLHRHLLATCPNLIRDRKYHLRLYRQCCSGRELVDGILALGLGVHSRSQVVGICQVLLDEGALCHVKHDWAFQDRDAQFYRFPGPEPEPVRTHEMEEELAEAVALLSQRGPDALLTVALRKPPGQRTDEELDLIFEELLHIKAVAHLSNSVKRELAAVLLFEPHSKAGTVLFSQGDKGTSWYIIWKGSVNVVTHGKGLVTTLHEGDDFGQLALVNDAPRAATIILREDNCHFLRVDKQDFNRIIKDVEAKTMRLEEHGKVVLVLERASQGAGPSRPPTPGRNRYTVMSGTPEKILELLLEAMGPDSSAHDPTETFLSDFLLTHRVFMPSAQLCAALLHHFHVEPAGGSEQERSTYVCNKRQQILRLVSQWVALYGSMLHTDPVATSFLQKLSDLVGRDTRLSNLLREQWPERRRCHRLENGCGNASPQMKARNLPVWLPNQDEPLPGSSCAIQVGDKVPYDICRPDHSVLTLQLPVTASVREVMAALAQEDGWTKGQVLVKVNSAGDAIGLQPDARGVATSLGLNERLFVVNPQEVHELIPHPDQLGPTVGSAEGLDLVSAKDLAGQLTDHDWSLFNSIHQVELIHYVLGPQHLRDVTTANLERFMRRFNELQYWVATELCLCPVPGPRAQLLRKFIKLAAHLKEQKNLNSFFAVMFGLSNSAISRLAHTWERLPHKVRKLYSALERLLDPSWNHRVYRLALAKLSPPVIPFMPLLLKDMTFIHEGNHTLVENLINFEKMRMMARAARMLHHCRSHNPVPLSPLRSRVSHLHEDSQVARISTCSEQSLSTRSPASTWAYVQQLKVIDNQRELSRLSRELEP
EPAC2 ag: activates human EPAC2 exchange factor; hit rate 0.079% among 360,000; EPAC2 activation, biochemical qHTS; response scale: 100% = 6.5 mM cAMP response; Potency, µM (top dose mostly 154 µM), for the others: at the highest dose activation, usual class: activators; Q8WZA2; note: nearly all actives have a fitted effect of over 50% in size
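In this primary screen, activation is scored as increased exchange of BODIPY-GDP from Rap1B by 100 nM EPAC2, with 50 uM GDP as competitor. Signal is normalized to the 6.5 mM cAMP agonist control.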
EPAC1 agonist: activates human EPAC1 exchange factor. EPAC1 agonist qHTS, biochemical assay; response scale: 100% = response to 6.5 mM cAMP. Potency, µM (highest dose often 154 µM), for the others: top-dose activation, most hits filed as activators. AID 720707. hit rate 0.073% among 360,000. O95398; note: nearly all actives have a fitted effect of over 60% in size
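Multi-concentration qHTS readout: loss of Rap1B-bound BODIPY-GDP fluorescence driven by 100 nM EPAC1 with excess GDP (50 uM), monitored kinetically at room temperature; agonist response expressed relative to 6.5 mM cAMP.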
USP1-UAF1 inh: inhibitors of human USP1/UAF1 deubiquitinase; O94782; recombinant USP1/UAF1, Ub-Rhodamine cleavage fluorescence; Potency, µM (top dose mostly 57.1 µM), for the others: at the highest dose activity change, negative = inhibition, actives largely listed as inhibitors; hit rate 0.23% among 390,000; note: % is set by controls: 0 for no effect and ±100 for the full control effect; nearly all actives have a fitted effect of over 60% in size
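1 nM enzyme complex + cpd, 15 min RT; start with Ub-Rho 150nM final; kinetic fluorescence ex 480/em 540, 6 reads q60 s. Buffer 50mM HEPES pH 7.8, 0.5mM EDTA, 0.1 mg/ml BSA, 1mM TCEP, 0.01% Tween-20.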
* = called active by the depositor; ? = inconclusive; . = not tested or not shown; [ ] = dose if it differs, or a comment. Calls come from the whole dose curve; as a rule, active = well fitted curve in the direction sought with a large enough effect; inconclusive = small, poorly fitted or top-dose-only effect, or another doubt; inactive = no such curve, though single readings can be large; an effect the other way counts as inactive or inconclusive. Potency is the fitted concentration of half-maximal effect.

SMILES	EPAC2 antagonist	EPAC1 antagonist	EPAC2 ag	EPAC1 agonist	USP1-UAF1 inh
CSc1nc(C)cc(C)c1S(=O)(=O)c1ccccc1C	35.5µM*	-16.7%	21.0%	12.6%	-8.4%
O=c1c(O)cccc2cc(O)c(O)c(O)c12	1.4%	12.6µM*	-2.9%	1.6%	?
COc1cccc(N2C(=O)CSC23C(=O)N(CC(=O)Nc2cccc(Cl)c2)c2ccccc23)c1 (stereo not given)	.	.	.	.	-33.5%
CCC1=NN2C(=N)/C(=C\c3ccc(SCc4ccco4)o3)C(=O)N=C2S1	-2.6%	?	-2.2%	3.5%	-9.0%
CC1(C)CC(=O)c2cc(-c3nc(-c4ccc(Br)cc4)cs3)c(=O)n(-c3ccccc3)c2C1	.	.	.	.	-22.2%
O=C1c2ccccc2C(O)N1Cc1ccco1 (stereo not given)	2.6%	3.0%	1.2%	2.3%	-7.3%
COc1ccc(CCn2c3c(c(=O)[nH]c2=O)C(NC(=O)c2ccc(C(C)(C)C)cc2)(C(F)(F)F)C(=O)N3)cc1OC (stereo not given)	.	.	.	.	-25.6%
CCn1c(=O)c(C(=O)Nc2ccccc2S(N)(=O)=O)c(O)c2ccccc21	-4.0%	56.2µM*	20.1%	11.5%	-0.2%
CCOC(=O)[C@H]1[C@H]2COc3ccc(C)cc3[C@@H]2N2C(=O)c3ccc(F)cc3NC(=O)[C@@]12C	-30.0%	-13.3%	9.5%	7.4%	-7.1%
O=C1c2cccc3c(O)ccc(c23)C(=O)N1c1ccc(Cl)cc1	220.2%	252.4%	112µM*	100µM*	28.2µM*
O=C(NCCCN1CCCCCC1)c1ccc(CS(=O)(=O)Cc2ccccc2F)o1	6.0%[57.1 µM]	-8.7%	-16.5%	8.5%	3.8%
O=c1[nH]c(Nc2ccccc2)cc2ccccc12	?	50.1µM*	5.8%	-5.7%	2.51µM*
COc1ccc(-c2csc3ncn(-c4ccc(C)cc4)c(=O)c23)cc1OC	44.7µM*	-26.6%	5.8%	-0.2%	-18.2%
CC1(C(=O)NS(=O)(=O)c2ccc(F)cc2F)CCN1C(=O)C1(c2ccc(Cl)cc2)CCC1 (stereo not given)	35.5µM*	?	-1.0%	-16.9%	.
CCN(CC)c1nc2c(S(=O)(=O)c3ccccc3)nnn2c2ccc(Cl)cc12	.	.	.	.	1.9%
Cc1onc(-c2c(Cl)cccc2Cl)c1COC(=O)c1ccc(Cl)cc1	3.55µM*	-11.3%	7.5%	-0.9%	-21.6%
COc1ccc(CN2CCN(c3nc4ccccc4s3)CC2)cc1	-8.3%	-29.6%	9.6%	6.5%	-8.7%
COc1cc(C2C=C(c3cccs3)Nc3ncnn32)cc(OC)c1OC (stereo not given)	120.3%	82.4%	23.9%	100µM*	?
Clc1cccc(Cl)c1C1Nc2cccc3cccc(c23)N1	56.2µM*	?	10.5%	7.4%	-9.2%
Nc1cccc(N2C(=O)c3cccc4c(N)ccc(c34)C2=O)c1	151.9%	96.7%	89.1µM*	100µM*	28.2µM*
Cc1ccc2c(c1C)-c1c(ccc(C)c1C)C(=O)C2=O	?	-9.2%	13.8%	23.5%	8.91µM*
CCC1CCCCN1CCCNC(=O)c1ccc(CS(=O)(=O)Cc2ccccc2F)o1 (stereo not given)	22.4µM*	-4.9%	-0.6%	6.2%	2.0%
Cc1cccc(CNC(=O)c2sc3ncnc(N(C)C4CCCCC4)c3c2C)c1	.	.	.	.	-13.8%
Cc1cc(C(=O)c2ccccc2)cc(C)c1O	12.7%	-1.0%	-0.8%	-2.0%	-16.8%
CCn1c(O)c(/C=N/N=C/c2ccc(OC)cc2)c2cc(C3=NNC(=O)CC3)ccc21	11.1%	?	100µM*	10.8%	-15.3%
SMILES	EPAC2 antagonist	EPAC1 antagonist	EPAC2 ag	EPAC1 agonist	USP1-UAF1 inh
O=C1C(Cl)=C(Nc2ccccc2)C(=O)c2ccccc21	3.7%	-5.2%	-0.9%	6.0%	-25.1%
COc1cc(/C=C2\C(=N)N3N=C(S(C)(=O)=O)SC3=NC2=O)cc(OC)c1OCCOc1ccccc1C	?	50.1µM*	10.3%	4.2%	?
N#C/C(=C\c1ccc(-c2ccc(Cl)c(C(=O)O)c2)o1)c1nc2ccccc2[nH]1	.	.	.	.	31.6µM*
COc1cc(/C=N/Nc2ccc(Cl)c(C(=O)O)c2)ccc1OC(=O)c1ccco1	-1.0%	?	-5.6%	-13.5%	-5.9%
N#CC(C#N)=C1C=C2C=C(N3CCCCCC3)CCC2CC1 (stereo not given)	238.6%[57.1 µM]	135.0%	88.9%	94.4%	3.98µM*
CN(CC(=O)Nc1ccc(Cl)c(C(F)(F)F)c1)C(=O)c1ccc2c(c1)OCCO2	-13.5%	-12.8%	1.2%	79.4µM*	-25.2%
Oc1cccc(/C=N/NC(=S)Nc2cccnc2)c1O	8.6%	11.2µM*	4.2%	-7.3%	-21.4%
Cc1nc2sc(C(=O)N(C)c3ccccc3)c(NC(=O)c3ccccc3Cl)c2c(C)c1C	.	.	.	.	16.2%
COc1ccc(OC)c(Nc2cc3ccccc3c(=O)[nH]2)c1	2.2%	?	13.5%	3.3%	5.01µM*
Cc1cc(Oc2ccc(Br)cc2)nc(SCC(=O)c2ccccc2)n1	-6.7%	-2.6%	5.1%	2.1%	-20.8%
CCOC(=O)C(C)Sc1ncnc2c1nnn2-c1ccc(F)cc1 (stereo not given)	20µM*	-15.4%	-2.5%	-6.1%	-10.1%
CC(=Cc1ccccc1)C=C1SC(=S)N(CCCC(=O)Nc2ccc(C(=O)O)c(O)c2)C1=O	0.1%	50.1µM*	0.0%	12.4%	.
NC(=O)CSc1nc2c(oc3ccccc32)c(=O)n1-c1ccccc1F	.	.	.	.	-19.3%
Oc1ccc(/C=N/NC(=S)Nc2cccnc2)c(O)c1O	-9.2%	?	4.7%	7.2%	?
O=C(N/N=C/c1c(O)n(-c2ccccc2Cl)c(=O)c2ccccc12)c1cccnc1	-21.9%	?	-1.3%	-12.1%	?
COc1ccc(-n2nnnc2C2CCN(S(=O)(=O)c3ccc(C)cc3)CC2)cc1	.	.	.	.	-12.4%
CC(C)c1ccc(NC(=O)CSc2nc(=O)n(Cc3ccccn3)c3c2CCC3)cc1	.	.	.	.	-24.9%
Clc1ccc(-c2cc3ccccc3nc2N2CCOCC2)cc1	56.2µM*	-27.5%	7.5%	9.1%	-12.9%
CCOC1=CC2=C(C(=O)C(Cl)=CC2=O)[C@@H]2CN(S(=O)(=O)c3ccc(C)cc3)[C@@H](c3ccccc3)[C@H]12	-4.2%	56.2µM*	1.8%	-5.3%	.

Bioassay records: PubChem, National Center for Advancing Translational Sciences (NCATS)
